Data published in PubChem BioAssay AID602310 (National Center for Advancing Translational Sciences (NCATS), 2012).
Among all 410,000 compounds or so, about 310 (0.076%) were called active. Inconclusive results (about 2%) are left out. The full list was thinned out, with actives kept by preference. Values without a mark were called inactive. Calls follow the shape of the dose curve; as a rule, active = well fitted curve in the direction sought with a large enough effect; inconclusive = small, poorly fitted or top-dose-only effect; inactive = flat fitted curve, though single readings scatter.

target: DNA dC->dU-editing enzyme APOBEC-3G (Homo sapiens) (UniProt Q9HC16); test: qHTS for Inhibitors of Vif-A3G Interactions: qHTS; conditions: HeLa A3G-eYFP + Vif (tagged APOBEC3G with the HIV-1 protein that degrades it), YFP fluorescence, overnight; series mostly up to 46.1 µM; activity, negative = active: at the top concentration; also: nearly all actives have a fitted effect of over 60% in size;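 as to activity, negative = active: hits raise eYFP signal because A3G escapes Vif-driven loss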
Sequence (Q9HC16 whole entry, looked up): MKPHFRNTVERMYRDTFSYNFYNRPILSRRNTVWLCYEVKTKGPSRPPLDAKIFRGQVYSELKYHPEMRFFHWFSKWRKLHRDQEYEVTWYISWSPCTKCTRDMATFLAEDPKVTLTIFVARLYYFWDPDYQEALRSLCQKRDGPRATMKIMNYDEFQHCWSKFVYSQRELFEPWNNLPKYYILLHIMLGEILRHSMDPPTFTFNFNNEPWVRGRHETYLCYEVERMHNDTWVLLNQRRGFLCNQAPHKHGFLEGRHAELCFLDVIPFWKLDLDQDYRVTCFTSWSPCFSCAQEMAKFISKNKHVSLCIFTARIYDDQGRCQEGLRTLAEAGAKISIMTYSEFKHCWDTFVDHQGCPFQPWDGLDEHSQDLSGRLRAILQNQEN
Summary of the method: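 HeLa cells stably expressing Vif and C-terminally eYFP-tagged A3G, seeded overnight at 37 deg C, then exposed to compound by pintool overnight at 37 deg C. Rise in yellow fluorescence (Ex 488/Em 500-530, Acumen) marks blocked Vif-driven A3G degradation.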
% is scaled to controls: 0 for no effect and ±100 for the full control effect; potency is read from the fitted curve at half-maximal effect.

Structure (SMILES) | activity, negative = active | Potency
CC(C)(C)n1ncc2c(=O)n(Cc3ccc(C(=O)c4ccccc4)cc3)cnc21 | -0.656% | –
O=C(NCC(c1ccco1)S(=O)(=O)c1cccs1)c1ccc(F)cc1 (stereo unspecified) | -0.334% | –
CS(=O)(=O)c1ccc(-c2nnc(NC(=O)c3ccc4c(c3)OCCO4)o2)cc1 | 5.26% | –
O=C(COC(=O)c1ccccc1OCCOc1ccccc1)Nc1cccc(Br)c1 | 0.386% | –
OC(CBr)CN1CCCCC1 (stereo unspecified) | 2.13% | –
CCOc1ccccc1NC(=O)CN1CCN(S(=O)(=O)c2ccc(Br)cc2)CC1 | 1.45% | –
Cc1ccc2nc(/C(C#N)=C/c3ccc(-c4ccc(C(=O)OC(C)C)cc4)o3)[nH]c2c1 | – | 2 µM (active)
CCc1cccc(CC)c1NC(=O)Cn1c(=O)c(-c2cc(C)ccc2NC(C)=O)nc2ccccc21 | 2.05% | –
Cc1csc[n+]1CCC1CCCCC1 | 1.21% | –
Cc1cccc(N2CCN(C(=O)CCSCc3ccccc3F)CC2)c1C | 3.33% | –
Cc1ccc2onc(CC(=O)N3CCN(c4ccc(Cl)cc4)CC3)c2c1 | 0.252% | –
CN(C(=N)N)c1ccc(/C=C2\C=Cc3ccccc32)cc1 | 0.609% | –
Cc1cccc(CN2Cc3cccc4c3[C@H](C=CC4)CC2=S)c1 | 3.11% | –
COc1cccc(/C=N/NC(=O)c2[nH]nc3c2CCc2ccccc2-3)c1O | – | 8.91 µM (active)
CCCCOc1ccc(C(=O)N2CC(=O)Nc3ccc(Br)cc3C2c2ccc(F)cc2)cc1 (stereo unspecified) | -0.538% | –
CCOC(=O)C1CCC(CN(Cc2ccc(OC)cc2)S(=O)(=O)c2ccc(F)c(C(=O)Nc3cc(C)ccc3C)c2)CC1 (stereo unspecified) | -1.77% | –
O=C(CSc1nc(-c2cccc(F)c2)[nH]c1-c1ccccc1)Nc1ccc2c(c1)OCO2 | 1.68% | –
Cc1csc(NCC(=O)c2c[nH]c3ccccc23)n1 | -3.43% | –
CN(CCC#N)c1ccc(C=O)cc1 | 2.45% | –
Cc1cc(NC(=O)C2CCC(CNS(=O)(=O)c3ccc(Br)s3)CC2)ccc1Br (stereo unspecified) | 0.952% | –
COc1ccc(/C=C/c2ccccn2)cc1OC | 0.196% | –
CN(C)c1ccc(/C=c2\[nH]c(=O)/c(=C/c3ccc(N(C)C)cc3)[nH]c2=O)cc1 | -0.485% | –
O=C1CCC[C@@H]2C[C@@]3(C[C@@H]4CCN1[C@H]24)Nc1ccccc1NC3=NCc1ccccc1 | -3.5% | –

Structure (SMILES) | activity, negative = active | Potency
CCN1CCN(CCCNC(=O)c2ccc3c(c2)sc2nc(-c4ccc(OC)cc4)cn23)CC1 | 1.57% | –
Cc1c(Cl)cccc1NC(=O)CCS(=O)(=O)c1ccc2c(c1)oc(=O)n2C | 1.33% | –
CCOC(=O)c1ccc(NC(=O)C2CC(=O)NC(=Nc3ccc(C)c(C)c3)S2)cc1 (stereo unspecified) | 1.17% | –
CCc1ccc(Nc2nn3c(=O)c4cc5c(cc4nc3s2)OCO5)cc1 | 3.36% | –
Nc1ncnc2nnsc12 | -0.535% | –
COc1ccc(CN2CCC(=O)c3ccccc3S2(=O)=O)cc1 | -0.629% | –
N#Cc1ccc[n+](CC(=O)c2ccc(O)c(O)c2)c1 | 1.87% | –
O=C(CSc1ncc(S(=O)(=O)c2ccc(Br)cc2)c(=O)[nH]1)Nc1ccc2c(c1)OCCO2 | -0.105% | –
O=C(OC12CC3CC(CC(C3)C1)C2)c1ccc(NCc2cc(O)ccc2O)cc1 | – | 6.31 µM (active)
CN1CCN(/[N+]([O-])=N/Oc2ccc([N+](=O)[O-])cc2[N+](=O)[O-])CC1 | -2.57% | –
CC(C)OC(=O)c1ccc(NCc2cc(O)ccc2O)cc1Cl | – | 12.6 µM (active)
CCCCCn1c(=O)[nH]c2cc(C(=O)Nc3ccc(F)cc3)ccc2c1=O | 3.51% | –
CCC(C)NC(=O)Cn1c(=O)n(-c2ccc(Cl)cc2)c(=O)c2c3c(sc21)CCCC3 (stereo unspecified) | -2.77% | –
COc1ccc(CCNC(=O)Cn2c(=O)cc(C(F)(F)F)c3c(C)nn(C)c32)c(OC)c1 | 4.39% | –
O=C(Nc1ccccc1F)C(c1ccccc1)N1Cc2ccccc2C1=O (stereo unspecified) | -0.9% | –
CCCCN1C(=O)c2[nH]nc(-c3ccccc3O)c2C1c1cccc(OCc2ccccc2)c1 (stereo unspecified) | -29.4% | –
N#Cc1ccc[n+](CC(=O)c2ccc(F)cc2)c1 | -2.66% | –
CN(C)c1ccc(C=Nc2ccc(/C=C/c3ccnc4ccccc34)cc2)cc1 | -29.8% | –
CCOc1n[nH]c(-c2ccccc2)n1 | 3.57% | –
CCOC(=O)c1c(C)[nH]c(C)c1S(=O)(=O)NCC(=O)NCc1cccc(C)c1 | -0.939% | –
OCCNc1ncnc2oc(-c3ccco3)c(-c3ccco3)c12 | -5.55% | –
O=C(COc1ccccc1C(=O)Nc1ccccc1)Nc1cccc(F)c1 | -2.9% | –
CCOc1cccc(CC(=O)N2CCc3c([nH]c4ccccc34)C2c2ccc(OC)cc2)c1OCC (stereo unspecified) | 5.45% | –

Structure (SMILES) | activity, negative = active | Potency
CNCCCOc1cc2nc(N3CCCN(C)CC3)nc(NC3CCN(C)CC3)c2cc1OC | 2.66% | –
C=C1C=C(C(F)F)n2ncc(C(=O)NCCc3ccccc3OC)c2N1 | 1.18% | –
CC1CC1C(=O)OCC(=O)Nc1cccc(F)c1 (stereo unspecified) | -0.831% | –
COc1ccc(-c2nc(=N)sn2-c2ccccc2)cc1 | -12.4% | –
CCS(=O)(=O)N1CCc2cc(C(=O)NCc3ccc(C)cc3)ccc21 | 1.84% | –
CC(C)c1ccc(NC(=O)Cn2c3ncccc3c(=O)n2-c2ccccc2)cc1 | 1.84% | –
COc1ccc(-c2nc3c(c(SCC(=O)Nc4ccc(C(=O)O)cc4)n2)Cc2ccccc2O3)cc1 | 3.8% | –
CCOC(=O)N1CCC(NC(=O)c2cnn(-c3cccc(C)c3)c2C2CCN(C(=O)OC(C)(C)C)CC2)CC1 | 1.48% | –
Cc1ccc(-c2nn3c(=O)cc(CN4CCN(S(=O)(=O)c5ccc(Cl)cc5)CC4)nc3s2)cc1 | -0.363% | –
Cc1[nH]c2ccccc2c1C(=O)C(=O)N(C)c1ccccc1 | 0.569% | –
O=C(O)C1=C/C(=C/C=[N+]2c3cc(O)c(O[C@H]4OC(CO)[C@@H](O)[C@@H](O)[C@@H]4O)cc3C[C@@H]2C(=O)[O-])C[C@H](C(=O)O)N1 (stereo partly specified) | 1.5% | –
CCN(CC)c1ccc(/C=C/c2c(C)cnc3ccc(C)cc23)cc1 | -14.3% | –
CS(=O)c1ccc(/C=C2\C=Cc3ccccc32)cc1 (stereo unspecified) | -4.01% | –
CCCCN(CC)CCCNC(=O)Cn1ncc2c([nH]c3ccc(C)cc32)c1=O | 1.92% | –
Cc1ccc2nc(/C(C#N)=C/c3ccccc3F)[nH]c2c1 | -5.05% | –
C=COC(=O)N1CCN(/[N+]([O-])=N/Oc2ccc([N+](=O)[O-])cc2[N+](=O)[O-])CC1 | -11.3% | –
CN(N=O)c1ccc(C=C2c3ccccc3-c3ccccc32)cc1 | -1.54% | –
CN(C)c1ccc(/C=C/c2c3ccccc3nc3ccccc23)cc1 | -16.4% | –
CCn1c(/C=C/c2ccc([N+](=O)[O-])o2)nc2ccccc2c1=O | – | 3.98 µM (active)
Cc1ncc(CO)c(/C=N/NC(=O)c2cccc(S(=O)(=O)N3CCCC3)c2)c1O | -0.256% | –
CCOc1cccc2c1N[C@@H](c1ccc(C(=O)O)cc1)[C@H]1CC=C[C@@H]21 | 1.39% | –
OCC(O)C(O)C(O)C(O)C=Nc1ccc(/C=C/c2ccnc3ccccc23)cc1 (stereo unspecified) | -13.5% | –
CCn1c(CNc2ccc(OC)cc2)nnc1SCC(=O)c1ccc(OC)cc1 | 0.533% | –

Structure (SMILES) | activity, negative = active | Potency
CC(NC(=O)c1cc2c(=O)n3ccccc3nc2n(C(C)C)c1=N)c1ccccc1 (stereo unspecified) | 2.26% | –
CC(C)(C)OC(=O)N(Cc1ccco1)S(=O)(=O)c1ccccc1Br | -2.34% | –
CCOC(=O)c1scc(-c2ccc(C)cc2)c1S(=O)(=O)Nc1cc(C)ccc1C | 2.25% | –
CC(C)(C)NC(=O)CSc1nc(-c2ccc(F)cc2)cc(C(F)(F)F)n1 | 1.1% | –
CCCCNC(=O)Cn1c(SCc2cccc(Cl)c2)nc2ccncc21 | 0.68% | –
Cc1ccc(C)c(Cn2c(C(=O)O)c(CNCc3cccs3)c3ccccc32)c1 | 5.36% | –
Brc1cccc(-c2nnn3c2nc(NC2CCCCC2)c2ccccc23)c1 | 5.7% | –
S=c1[nH]c(=S)c2n[nH]nc2[nH]1 | 4.48% | –
Cc1ccc(Cl)cc1N1CCN(S(=O)(=O)c2cc3[nH]c(=O)c(=O)[nH]c3cc2C)CC1 | 0.0103% | –
O=C(Nc1ccccc1C(F)(F)F)c1nc(S(=O)(=O)Cc2ccccc2F)ncc1Cl | -25.9% | –
Cc1ccc(CSc2oc(-c3cccs3)nc2S(=O)(=O)c2ccc(C)cc2)cc1 | -5.68% | –
COc1ccc(CC(=O)NCCc2sc3nc(-c4ccc(OC)cc4)nn3c2C)cc1 | 7.95% | –
COC(=O)c1cc(NC(=O)CCS(=O)(=O)c2cc(Br)cc3c2N(C(=O)C2CC2)CC3)cc(C(=O)OC)c1 | 1.17% | –
CCN(CC)C(=O)CSC(Nc1cccc(F)c1)=C(C#N)C#N | – | 12.6 µM (active)
CCCCC(CCCC)c1ccc(C=Nc2ccc(/C=C/c3ccnc4ccccc34)cc2)cc1 | -7.47% | –
Cc1ccc(S(=O)(=O)c2nc(-c3ccco3)oc2SCC(=O)Nc2ccc(F)cc2)cc1 | -4.15% | –
COc1cccc(NC(=O)Nc2ccc3c(c2)N(C)C(=O)c2ccccc2S3)c1 | -13% | –
Cc1c(-c2nsc(NC(=O)c3cccc(Cl)c3)n2)nnn1-c1ccccc1C(F)(F)F | 4.58% | –
COc1cc(OC)c(OC)cc1/C=C1\C=Cc2ccccc21 | -27.6% | –
COc1ccc2[nH]c3c(c2c1)CCN(C(=O)CCC1CCCC1)C3c1ccc(F)cc1 (stereo unspecified) | -9.23% | –
Cc1ccccc1NC(=O)Cn1c(=O)n(Cc2ccco2)c(=O)c2ccc(C(=O)NC3CCCC3)cc21 | -3.97% | –
O=C1O/C(=C\c2ccc(O)cc2)C(O)=C1c1ccc(O)cc1 | 0.495% | –
CCCn1ccc2c(OCC(=O)NCc3ccc(F)cc3)cccc2c1=O | -0.319% | –

Structure (SMILES) | activity, negative = active | Potency
ClC/C=C/C[n+]1ccccc1Cl | 3.06% | –
O=C(CCSCc1cccc(F)c1)NCc1ccccc1 | 1.45% | –
O=C(Nc1cc(C(F)(F)F)ccc1Cl)c1cc2nc(-c3ccc4c(c3)OCO4)cc(C(F)(F)F)n2n1 | 0.316% | –
CCOc1ccc(-c2cc3nc(C4CCN(C(=O)OC(C)(C)C)CC4)c(C(=O)Nc4ccc(C(=O)OC)cc4)cn3n2)cc1 | 0.118% | –
COc1ccc(S(=O)(=O)NCC(c2ccc(N(C)C)cc2)N2CCc3ccccc32)cc1OC (stereo unspecified) | 3.67% | –
CCc1ccc(C(=O)CC2(O)C(=O)N(CCc3ccccc3)c3ccc(Br)cc32)cc1 (stereo unspecified) | -13.6% | –
CCc1nn(CC(=O)Nc2cccc(C)c2C)c(=O)c2cc3sccc3n12 | 2.56% | –
Brc1cccc[n+]1Cc1cccc(C[n+]2ccccc2Br)c1 | -5.54% | –
COc1cc2[nH]c(C)c(CCN3CCN(c4ccccc4)CC3)c2cc1OC | 1.15% | –
CN(C)CCCn1c(SCCN2C(=O)c3ccccc3C2=O)nc2ccccc2c1=O | 0.0321% | –
SCc1nc2ccc(Cl)cc2[nH]1 | -15.9% | –
CCOC(=O)c1cc2c(=O)n3ccccc3nc2n(CC2CCCO2)c1=NC(=O)c1ccccc1Br (stereo unspecified) | -6.1% | –
C[n+]1ccc(/C=C/c2c[nH]c3ccccc23)cc1 | – | 11.2 µM (active)
CCn1c(CNC(=O)C23CC4CC(CC(C4)C2)C3)nnc1SCC(=O)Nc1ccc(OC)cc1 | – | 10 µM (active)
C=CCOc1cccc(C2NC(=O)c3ccccc3O2)c1 (stereo unspecified) | -7.4% | –
CCOc1ccc(N(CC)S(=O)(=O)N2CCCC(C(=O)Nc3ccc(C(C)=O)cc3)C2)cc1 (stereo unspecified) | 3.2% | –
COc1ccccc1/C=C/c1nc(C#N)c(NC(C)c2ccccc2)o1 (stereo unspecified) | 0.452% | –
CC(C)(C)c1ccc(C(=O)C[N+]2(C)CCCc3ccccc32)cc1 (stereo unspecified) | 1.9% | –
C[N+]1(CC(=O)c2cccs2)CCOCC1 | 1.57% | –
